# Bioassay records: PubChem BioAssay, Johns Hopkins Ion Channel Center
# In the library only some 1.6% were active in any assay of this set; here they are far more common.
# KCNQ2 enhance: potentiators of rat KCNQ2 potassium channel | AID 2239 | actives 0.54% (n = 310,000) | CHO-K1 KCNQ2, FluxOR thallium flux fluorescence; active compounds read high | B-score at 10 µM | O88943;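 active = fluorescence ratio B-score at least 3 SD of library B-scores, with initial fluorescence B-score within 3 of them, cut at about 5.3 in these data; same plate scores as AID 2156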;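 also: B-score of peak minus minimum over baseline fluorescence ratio after K+ and Tl+ stimulus; positive B-score means potentiation of KCNQ2 with more thallium influx and brighter signal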
# Target sequence (O88943 whole entry, looked up): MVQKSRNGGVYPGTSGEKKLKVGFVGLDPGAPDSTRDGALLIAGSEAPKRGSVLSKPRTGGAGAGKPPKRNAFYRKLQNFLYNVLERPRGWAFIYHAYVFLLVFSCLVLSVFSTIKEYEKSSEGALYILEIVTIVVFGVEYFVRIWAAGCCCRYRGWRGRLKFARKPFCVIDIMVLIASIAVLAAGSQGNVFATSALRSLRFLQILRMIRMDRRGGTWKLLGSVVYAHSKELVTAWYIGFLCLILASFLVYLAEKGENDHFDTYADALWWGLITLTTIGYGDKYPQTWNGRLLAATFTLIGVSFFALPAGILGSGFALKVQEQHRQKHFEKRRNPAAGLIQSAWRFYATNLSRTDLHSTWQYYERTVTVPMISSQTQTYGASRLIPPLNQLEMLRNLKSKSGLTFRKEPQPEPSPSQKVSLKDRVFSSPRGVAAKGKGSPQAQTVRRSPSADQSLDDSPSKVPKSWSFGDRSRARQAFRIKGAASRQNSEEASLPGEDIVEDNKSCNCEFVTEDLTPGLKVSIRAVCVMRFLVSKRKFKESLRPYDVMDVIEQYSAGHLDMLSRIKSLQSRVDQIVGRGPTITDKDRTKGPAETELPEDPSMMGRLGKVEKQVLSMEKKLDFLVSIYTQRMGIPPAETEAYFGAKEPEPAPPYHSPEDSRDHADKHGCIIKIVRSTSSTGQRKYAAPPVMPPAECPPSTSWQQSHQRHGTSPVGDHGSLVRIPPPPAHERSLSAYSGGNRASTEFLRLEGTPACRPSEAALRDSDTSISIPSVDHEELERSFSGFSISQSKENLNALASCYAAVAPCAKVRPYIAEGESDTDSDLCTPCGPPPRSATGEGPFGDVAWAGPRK
# KCNQ2 block: blocks the rat KCNQ2 potassium channel | CHO-K1 KCNQ2, FluxOR thallium flux, 20 min; active compounds read low | B-score at 10 µM | actives 1.1% (n = 310,000) | AID 2156;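 active = fluorescence ratio B-score at most minus 3 library SDs, with starting brightness B-score within 2 library SDs, cut at about -5.5 in these data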
# Kir21 conf inh: confirmation of mouse Kir2.1 potassium channel inhibitors | Tl flux remaining, % of negative control (active compounds read low), % at 10 µM | AID 2032 | shares compounds with KCNQ2 enhance | Kir2.1-expressing cells, FluxOR thallium flux fluorescence; active compounds read low | actives 41% (n = 2,300);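 active = Primary-screen hit whose thallium flux fell at least 3 control SD below untreated wells in both duplicates, with normal baseline fluorescence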;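 also: 0% = blank wells without stimulus and 100% = stimulated no-compound controls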
# HEK293 ctr: counter-screen for Kir2.1 inhibitors: effect in parental HEK293 cells | actives 19% (n = 2,300) | shares compounds with KCNQ2 enhance | FluxOR signal as % of negative control (100 = no effect), % at 10 µM | FluxOR thallium flux fluorescence; 0% = unstimulated blank wells;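 active = dye signal at least 3 control SD above or below untreated wells in both duplicates, raw fluorescence within 3, either direction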;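 also: percent is based on the flux ratio of peak minus minimum fluorescence over baseline F0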
# CHO-K1 Tl ctr: alters thallium flux in parental CHO-K1 cells, KCNQ2 counter-screen; shares compounds with KCNQ2 enhance; FluxOR thallium flux fluorescence; zero = vehicle mean+3SD, 100% = vehicle-minus-blank window; activity increase over 3SD of controls, % at 10 µM; actives 43% (n = 1,200); AID 2282;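 active = signal rise of at least 3 SD above the untreated control mean, in both duplicate wells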;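 also: counter screen of KCNQ2 potentiator hits so any rise reflects channel-independent effects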
# KCNQ1 pot spec: selectivity of KCNQ2 potentiators: effect on human KCNQ1; actives 28% (n = 1,200); activation over 3SD threshold, % at 10 µM; shares compounds with KCNQ2 enhance; CHO KCNQ1 stable, FluxOR thallium flux fluorescence; beyond 3SD, as % of vehicle-control signal;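 active = fluorescence ratio rise of at least 3 SD of vehicle wells above their mean, in both replicate wells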;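 also: 0% = vehicle mean plus 3 SD and 100% = vehicle minus unstimulated blank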
# KCNQ2 pot confirm: rat KCNQ2 channel potentiator confirmation; shares compounds with KCNQ2 enhance; CHO-KCNQ2 cells, FluxOR thallium flux fluorescence; potentiation, less the hit threshold, % at 10 µM; actives 68% (n = 1,200);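 active = fluorescence ratio rising 3 SD or more over the vehicle control mean in both replicates, plus primary screen hit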;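 also: peak minus minimum thallium fluorescence divided by baseline after K/Tl stimulus; 0% = vehicle mean plus 3 SD and 100% = vehicle minus unstimulated blank difference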
# Kir21 spec: tests whether KCNQ2 potentiators also affect mouse Kir2.1 | actives 2% (n = 1,200) | HEK293 Kir2.1, FluxOR thallium flux fluorescence | activity over 3SD threshold, % at 10 µM | shares compounds with KCNQ2 enhance;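 active = fluorescence ratio rise of at least 3 SD above the vehicle-control mean, seen in both replicates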;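 also: 0% = vehicle mean plus 3 SD and 100% = vehicle minus no-stimulus blank window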
# KCNQ2 W236L pot: potentiates the retigabine-insensitive rat KCNQ2 W236L mutant channel. shares compounds with KCNQ2 enhance. CHO KCNQ2-W236L, automated patch clamp current. current increase over 3SD of negative controls (%), active compounds read high, % at 25 µM. actives 10% (n = 940);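 active = current increase at least 3 SD of the untreated controls above them in both duplicate recordings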
# Starred values were filed as active, the others as inactive; i = inactive; x = no result given.
SMILES,KCNQ2 enhance,KCNQ2 block,Kir21 conf inh,HEK293 ctr,others
Cc1cc(C)cc(OCC(=O)OCC(=O)N(C)CC(=O)Nc2ccc(F)cc2)c1,8.35*,i,i,i,CHO-K1 Tl ctr=18.1*;KCNQ1 pot spec=-8.0;KCNQ2 pot confirm=19.3*;Kir21 spec=-36.2;KCNQ2 W236L pot=i
Cc1ccc(NC(=O)NCCSc2ccc(C)cc2)cc1,5.48*,i,i,i,CHO-K1 Tl ctr=-3.9;KCNQ1 pot spec=48.2*;KCNQ2 pot confirm=-4.5;Kir21 spec=-26.2
CC(C)(CO)CNC(=O)c1ccc(OC2CCN(C(=O)C3CC3)CC2)cc1,0.59,i,x,x,
COc1cc(C(=O)Nc2ccc3c(c2)CCCN3C(=O)c2ccco2)c([N+](=O)[O-])cc1OC,2.12,i,x,x,
COc1cccc(CNc2cc(CSc3ccc(Cl)cc3)nc(C)n2)c1,x,i,53.5%*,i,
CCOc1cc(Br)c(CC(=O)NC2CCCCCC2)cc1OCC,13.6*,i,i,i,CHO-K1 Tl ctr=1.1*;KCNQ1 pot spec=14.3*;KCNQ2 pot confirm=14.8*;Kir21 spec=-34.0;KCNQ2 W236L pot=i
N#Cc1cc(-c2ccc(Cl)cc2)cnc1Sc1ccccc1,x,i,x,x,
CCS(=O)(=O)N1CCC(NC(=O)C(Cc2cc(OC)ccc2OC)NC(C)=O)CC1 (centres undefined),0.68,i,i,i,
Cc1occc1C(=O)Nc1cccc2ccccc12,11.3*,i,i,i,CHO-K1 Tl ctr=11.0*;KCNQ1 pot spec=-16.4;KCNQ2 pot confirm=55.9*;Kir21 spec=-37.7;KCNQ2 W236L pot=i
COc1ccccc1-n1c(SC)nc2c(sc(=S)n2-c2ccccc2)c1=O,1.02,i,x,x,
CCOC(=O)c1c(NC(=O)CSC2=NN3CCCC(=O)N=C3S2)sc2c1CCCCC2,x,i,x,x,
COc1cc(OC)cc(-c2nnc(NC(=O)c3ccc4c(c3)OCCO4)o2)c1,x,i,x,x,
CC(NC(=O)/C=C/c1ccccc1)c1ccccc1 (centres undefined),16.8*,i,i,i,CHO-K1 Tl ctr=2.8*;KCNQ1 pot spec=19.7*;KCNQ2 pot confirm=29.6*;Kir21 spec=-10.1;KCNQ2 W236L pot=i
COc1cc(CNC(C)c2ccccc2)cc(Cl)c1OCC(=O)Nc1ccccc1 (centres undefined),x,i,60.0%*,i,
CC(=O)Nc1cc(-c2ccc(Cl)cc2)[nH]n1,2.48,i,x,x,
CC(C)(C)c1nc(-c2ccccc2)nc2c1OCCC2,0.68,i,x,x,
CCCN(C(=O)Cc1ccc(S(=O)(=O)N2CCOCC2)s1)c1c(N)n(Cc2ccccc2)c(=O)[nH]c1=O,1.83,i,x,x,
Nc1ncc([N+](=O)[O-])cc1S(=O)(=O)c1ccccc1,0.05,i,x,x,
O=C(NC1CCN(Cc2ccccc2)CC1)c1ccccc1Cl,0.43,i,x,x,
N#Cc1c(-c2ccco2)nc(SCC(=O)Nc2cccc(Cl)c2)[nH]c1=O,5.52*,i,i,i,CHO-K1 Tl ctr=-13.2;KCNQ1 pot spec=-7.1;KCNQ2 pot confirm=7.4*;Kir21 spec=-29.8;KCNQ2 W236L pot=i
COCc1c(C(=O)OCC(=O)NCCN2C(=O)CSC2=O)oc2ccccc12,x,i,x,x,
COc1cccc(CN(c2ccc3c(c2)CCC3)S(=O)(=O)c2ccc(-n3cnnn3)c(OC)c2)c1,x,i,x,x,
COc1ccc(CN2CCN(Cc3ccc(Br)cc3)CC2)c(OC)c1OC,x,i,x,x,
COc1cc(OC)cc(C(=O)NNC(=O)C(=O)Nc2cc(OC)c(Cl)cc2OC)c1,9.3*,i,i,182.5%*,CHO-K1 Tl ctr=-2.2;KCNQ1 pot spec=-12.9;KCNQ2 pot confirm=-4.3;Kir21 spec=-25.6;KCNQ2 W236L pot=i
O=C(NC1=NCCS1)c1cc(-c2cccc(Br)c2)nc2ccccc12,x,i,x,x,
SMILES,KCNQ2 enhance,KCNQ2 block,Kir21 conf inh,HEK293 ctr,others
COc1ccccc1S(=O)(=O)Cc1ccc(C(=O)N2CCN(c3ccccc3)CC2)o1,x,i,x,x,
CCCC1(c2ccccc2)NC(=O)N(CC(=O)Nc2cc(C)ccc2OC)C1=O (centres undefined),x,i,x,x,
COc1ccc(OC)c(NC(=O)C(=O)NNC(=O)C23CC4CC(CC(C4)C2)C3)c1,8.67*,i,i,272.0%*,CHO-K1 Tl ctr=-10.9;KCNQ1 pot spec=-16.9;KCNQ2 pot confirm=7.5*;Kir21 spec=-24.1;KCNQ2 W236L pot=i
C=C1CC2C(=O)N(Cc3cc(OC)ccc3OC)C(C(=O)OCC)(C(=O)OCC)C1N2C(=O)OC(C)(C)C (centres undefined),x,i,x,x,
CC(NC(=O)c1cc(S(=O)(=O)N(C)C)ccc1N1CCCC1)C1CC2CCC1C2 (centres undefined),x,i,x,x,
Cc1ccc(CNC(=O)c2cc(=O)c3ccccc3o2)cc1,0.3,i,x,x,
COc1ccc(N(C)C(=O)c2oc(=O)c3ccccc3c2-c2ccccc2)c(OC)c1,x,i,x,x,
COc1ccc(C2c3c(oc4ccccc4c3=O)C(=O)N2CCCN2CCOCC2)cc1 (centres undefined),x,i,x,x,
COc1ccc(C(=O)/C=C/c2cccs2)c(OC(=O)N2CCOCC2)c1,0.23,i,x,x,
Fc1ccccc1-c1nc(-c2ccc(Cl)cc2)no1,x,i,x,x,
CCCCCCNC(=O)Nc1ccccc1,5.86*,i,i,i,CHO-K1 Tl ctr=-7.7;KCNQ1 pot spec=-11.4;KCNQ2 pot confirm=3.7*;Kir21 spec=-24.4;KCNQ2 W236L pot=i
COc1ccccc1C(CNC(=O)C(C)Oc1ccc(Br)cc1)N1CCCC1 (centres undefined),0.14,i,i,i,
Cc1cc(NC(=O)CSc2nc(CC(C)(C)C)nc3c2c(=O)n(C)c(=O)n3C)no1,x,i,i,i,
Cc1ccc(C)c(NC(=S)NNC(=O)c2csc3c2CCC(C)C3)c1 (centres undefined),6.62*,i,i,171.0%*,CHO-K1 Tl ctr=-19.0;KCNQ1 pot spec=-32.6;KCNQ2 pot confirm=-4.5;Kir21 spec=-39.9;KCNQ2 W236L pot=i
COc1ccc(-n2nnnc2-c2cn(C)nc2C(F)(F)F)cc1,0.68,i,x,x,
Cc1ccc(S(=O)(=O)CCCS(=O)(=O)c2ccc(C)cc2)cc1,x,i,67.0%*,i,
Cc1c(-c2ccccc2)sc2nc[nH]c(=S)c12,10.1*,i,i,i,CHO-K1 Tl ctr=-14.4;KCNQ1 pot spec=-10.0;KCNQ2 pot confirm=6.5*;Kir21 spec=-41.2;KCNQ2 W236L pot=i
CCN(C(=O)CSc1ncnc2sc(C)c(C)c12)C1CCS(=O)(=O)C1 (centres undefined),x,i,x,x,
COc1ccccc1OCC(=O)N(Cc1nc(-c2ccccc2)no1)C(C)C,0.76,i,x,x,
CC1CCC(C(C)C)C(OC(=O)COC(=O)c2ccc(=O)[nH]c2)C1 (centres undefined),2.38,i,x,x,
CC(CNc1nc2ccccc2n2cnnc12)c1ccccc1 (centres undefined),0.02,i,x,x,
O=C(NCC(=O)N1CCCCCC1)c1ccc(Br)cc1,x,i,x,x,
Cc1nn(-c2ccccc2)c(=S)c2ccccc12,2.04,i,x,x,
O=c1c2ccccc2nc(-c2ccccc2)n1O,0.66,i,x,x,
Clc1ccccc1Cc1noc(CN2CCN(c3cnccn3)CC2)n1,x,i,x,x,
Nc1ccc(N=Nc2ccccc2O)c(N)c1,0.67,i,x,x,
COc1cc(/C=N/n2nnnc2N)cc(Cl)c1OC,1.43,i,x,x,
CN1CCc2c(n(CC(O)CNCc3ccccc3)c3ccccc23)C1=O (centres undefined),x,i,71.5%*,i,
